DT40 TDP1 no CPT: qHTS for Inhibitors of human tyrosyl-DNA phosphodiesterase 1 (TDP1): qHTS in cells in absence of CPT. DT40 Tdp1-/- hTDP1 cells, no CPT, ATP luminescence, 48 h. AID 686978, 2013. Potency, µM (highest dose often 46.2 µM), most hits filed as inhibitors. 15% of 420,000 active; further: nearly all actives have a fitted effect of over 55% in size
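Readout: luminescence from CellTiter-Glo after 30 min in the dark at RT. Cells: DT40 Tdp1-/- with stable hTDP1, 400/well. Exposure: compounds alone, ≥48 hr, 37 °C.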
TDP1 block: TDP1 (human) enzyme inhibition. AID 485290. Potency, µM (doses to about 130 µM), usual class: inhibitors. 0.28% of 350,000 active. recombinant TDP1, AlphaScreen DNA substrate cleavage; further: nearly all actives have a fitted effect of over 40% in size
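Signal: AlphaScreen proximity between streptavidin donor and anti-FITC acceptor beads on intact substrate. Reaction: Tdp1 1 nM, substrate 15 nM final, 5 min RT after 15 min compound preincubation.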
DT40 TDP1 CPT: DT40-hTDP1 cell growth loss with CPT. AID 686979. 12% of 420,000 active. Potency, µM (highest dose often 46.2 µM), usual class: inhibitors. chicken DT40 Tdp1-/-;hTDP1 cells + 20 nM CPT, ATP luminescence, 48 h; further: nearly all actives have a fitted effect of over 55% in size
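Chicken DT40 Tdp1-/- cells stably complemented with human TDP1 were seeded at 400 cells/well in medium containing 20 nM camptothecin, exposed to pin-transferred compounds, and grown at 37 °C for at least 48 hr. Viability was read as ATP luminescence.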
KAT2A inh: blocks human GCN5L2 histone acetyltransferase; Potency, µM (top dose mostly 58.9 µM), hits mostly inhibitors; GCN5L2 HAT assay, ThioGlo1 CoA-SH fluorescence; 0.21% of 390,000 active
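GCN5L2 (20nM final) in 50mM HEPES, 0.1mM EDTA pH 7.5, 0.01% Tween-20 was preincubated 15 min at room temperature with compound, then given ThioGlo1 (50uM), H3(1-25) peptide (75uM) and acetyl-CoA (70uM); CoA-thiol fluorescence (Ex340/Em540) was read at 0 and 20 min.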
VDR inh: vitamin D3 receptor (human) inhibition. P11473. VDR-SRC2-3 peptide fluorescence polarization, 2 h. AID 504847. 0.93% of 400,000 active. Potency, µM, most hits filed as inhibitors
Target sequence (P11473 whole entry, looked up): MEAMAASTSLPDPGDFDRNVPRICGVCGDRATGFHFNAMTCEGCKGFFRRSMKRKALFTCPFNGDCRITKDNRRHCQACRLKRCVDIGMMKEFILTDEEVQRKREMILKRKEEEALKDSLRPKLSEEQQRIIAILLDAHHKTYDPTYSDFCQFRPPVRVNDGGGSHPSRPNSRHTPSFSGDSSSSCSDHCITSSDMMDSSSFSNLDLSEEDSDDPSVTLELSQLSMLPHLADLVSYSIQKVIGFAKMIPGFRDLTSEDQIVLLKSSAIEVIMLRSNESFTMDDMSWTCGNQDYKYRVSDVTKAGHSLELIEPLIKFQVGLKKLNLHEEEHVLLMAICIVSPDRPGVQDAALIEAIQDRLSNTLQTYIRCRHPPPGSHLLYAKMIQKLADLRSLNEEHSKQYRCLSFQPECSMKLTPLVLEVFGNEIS
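Fluorescence polarization assay of small-molecule disruption of VDR binding to coregulator peptide SRC2-3. Compounds and controls pin-transferred, then read after 2 h incubation at ambient room temperature.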
PLK1 PBD inh: PLK1 (human) polo-box domain binding inhibition; P53350; Potency, µM, hits mostly inhibitors; Plk1 PBD binding of FITC phosphopeptide, fluorescence polarization; AID 720504; 2.8% of 360,000 active; further: series mostly up to about 57 µM; nearly all actives have a fitted effect of over 65% in size
Hits are given with their value; 0 = inactive; ? = inconclusive; - = not tested or not shown; ! = not confirmed by another sample; [ ] = dose if it differs, or a comment. Most compounds without a hit are left out; they make up all but 18% or so of the library. The call rests on the fitted dose curve; in most records, active means well fitted curve in the direction sought with a large enough effect; inconclusive means small, poorly fitted or top-dose-only effect, or another doubt; inactive means no such curve, though single readings can be large; an effect the other way counts as inactive or inconclusive.

SMILES	DT40 TDP1 no CPT	TDP1 block	DT40 TDP1 CPT	KAT2A inh	VDR inh	PLK1 PBD inh
CCN(CC)CCN1C(=O)C(O)=C(C(=O)c2cc3cccc(OC)c3o2)C1c1cccs1 (configuration not stated)	0	0	0	0	0	0
COCCN1CCN(C(=O)c2ccc3nc(Cc4ccc(OC)c(OC)c4)oc3c2)CC1	6.5µM	0	12µM	?	0	0
COc1ccc(NC(=O)CSC2=Nc3ccccc3N=C(c3ccc(F)cc3)C2)cc1OC	?	0	?	0	0	-
COc1cc(/C=C/c2ccc3cccc(O)c3n2)ccc1O	16µM	-	?	0	0	0
OC[C@@H]1[C@@H](c2ccc(F)cc2)C(c2cccc(Cl)c2)=NN1c1ccccc1	23µM	-	21µM	0	0	0
N#CCc1ccc(NC(=O)Nc2cccc(Cl)c2)cc1	?	0	16.4µM	0	?	0
COCCCNC(=O)C1CCN(c2cc(C)nc3c(-c4ccc(OC)c(OC)c4)c(C)nn23)CC1	16µM	0	0	0	0	-
CCN(c1ccccc1)c1nnc(NC(=O)Nc2cccc(C(F)(F)F)c2)s1	0	0	0	0	0	-
C=C1CCc2c([nH]c3ccc(OCC(C)C)cc23)C1=O	0.92µM	-	0.82µM	0	0	0
CCOC(=O)C(=CNc1ccc(OC)cc1[N+](=O)[O-])C(=O)OCC	12µM	0	16µM	0	0	0
O=C(CSc1cn(CCNC(=O)c2cccc(C(F)(F)F)c2)c2ccccc12)Nc1ccc2c(c1)OCCO2	?	0	23µM	0	0	-
Oc1ccc(N2CCN(C(c3ccc(Cl)cc3)c3nnnn3Cc3ccc(F)cc3)CC2)cc1 (configuration not stated)	?	-	?	-	0	-
O=C1c2ccccc2C(=O)N1c1ncccc1O	-	0	-	-	-	-
CS(=O)(=O)c1nc(-c2ccccc2)cc(-c2ccccc2)c1C#N	2.9µM	0	1.5µM	0	0	0
N#CCc1nn(Cc2ccc(F)cc2)c(=O)c2ccccc12	0	-	0	0	0	0
N=C1/C(=C\c2ccc(-c3cccc(C(=O)O)c3)o2)C(=O)N=C2SC=C(c3ccccc3)N12	?	50.1µM	?	0	0	?
COc1ccc(CNC(=O)c2cccc(S(=O)(=O)N3CCN(c4ccc(F)cc4)CC3)c2)cc1	?	0	?	0	0	0
O=C(NN=Cc1ccc2c(c1)OCO2)NN=Cc1ccc2c(c1)OCO2	?	-	0	-	0	0
COC(=O)c1ccccc1-c1ccc(/C=C2\C(=O)N(c3ccccc3)N=C2c2ccccc2)o1	?	0	0	0	0	?
Cc1ccc(S(=O)(=O)N2CCOCC2)cc1NC(=O)COC(=O)COc1ccccc1[N+](=O)[O-]	0	0	0	0	0	0
CSc1ccc(CNC(=O)CN2C(=O)C3CCCCN3c3ccc(C(=O)N4CCCC4)cc32)cc1 (configuration not stated)	?	0	?	0	0	-
COCCCn1c(=O)c2sccc2n2c(CCCC(=O)N(C)Cc3ccco3)nnc12	0	0	0	0	0	0
O=C(Nc1ccc(Cl)c(Cl)c1)c1ccncc1	?	0	0	0	0	0
O=C(NCCN1CCOCC1)C1CCN(c2ncnc3c2sc2cccc(F)c23)CC1	21µM	0	12µM	0	0	0
Cc1nnc(SCC(=O)NC(=O)NCc2ccco2)n1Cc1ccccc1	0	50.1µM	0	0	0	0
SMILES	DT40 TDP1 no CPT	TDP1 block	DT40 TDP1 CPT	KAT2A inh	VDR inh	PLK1 PBD inh
O=C(Nc1ccc(Cc2nc3ccccc3s2)cc1)c1ccncc1	11.6µM	-	?	0	0	0
O=C(NCCc1ccc(Cl)cc1)c1cc(-c2ccc(Cl)cc2)n[nH]1	?	0	?	0	0	-
Cc1ccc(C)c(NC(=O)CSc2nnc(C3CCCCC3)o2)c1	0	0	0	0	0	0
COc1ccc(NS(=O)(=O)c2cc(Br)cc3c2N(C(=O)C2CC2)CC3)cc1OC	2.1µM	0	2.3µM	0	0	-
Cc1cccc(CCNC(=O)c2nn(C)c3c2CSc2ccccc2-3)c1	?	0	0	0	0	-
CCCCCCCCCCCCCCCC[N+](C)(C)Cc1ccc(F)cc1	7.3µM	-	6.5µM	-	0	?
O=C(N/N=C\c1ccc2c(c1)OCO2)c1cncc(Br)c1	0	50µM	0	0	0	0

Bioassay records deposited in PubChem by National Center for Advancing Translational Sciences (NCATS).
